These results are taken from PubChem BioAssay (NCATS).

Results filed as inconclusive are left out. Active and inactive are the calls of the source. Unless noted, calls come from the whole dose curve; as a rule, active = well fitted curve in either direction with a large enough effect (not every such curve was filed as active); inconclusive = small, poorly fitted or top-dose-only effect, or another doubt; inactive = flat fitted curve, though single readings scatter.

The nature of assay [1]: AP1 Signaling Pathway (AID 357).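 Note: ME-180 reporter cells stimulated with EGF at its EC50 level; % is set by controls: 0 for no effect and ±100 for the full control effect.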 Summed up:
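Beta-lactamase reporter under AP-1 response element, ME-180 background. Stimulus: EC50 EGF. Compound exposure 5 h, 37 °C. Detection: CCF4, 2.5 h RT, 460/530 nm. Values: AC50 from titration.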

Assay [2] deals with Cytochrome P450 1A2 (Homo sapiens) (UniProt P05177). Description: p450-cyp1a2 (AID 410; calls by dose curve;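 note: -100% = full effect of reference inhibitor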). The method, boiled down:
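Inhibition was calculated relative to 57 uM furafylline (full inhibition). The reaction used human CYP1A2 at 20nM with Luciferin-ME at its Km, 100uM, driven by an NADPH-regenerating system for 60 min at room temperature.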

The nature of assay [3]: NFAT Signaling Pathway (AID 444).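 Note: carbachol stimulus at about its EC50 of 1 µM final; % is set by controls: 0 for no effect and ±100 for the full control effect.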 The note with it: Jurkat NFAT-bla M1, carbachol, beta-lactamase ratio, 5 h; at 17.2 µM (top of the series). The method, boiled down:
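Jurkat cells carrying an NFAT-driven β-lactamase reporter and co-transfected muscarinic M1 receptor were treated with compound plus carbachol (1 uM final, an EC50 level) for 5 h at 37 °C. CCF4 loading followed for 1 h at RT; 460/530 nm ratio gave %activity.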

The nature of assay [4]: Stat Signaling Pathway (AID 446).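 Note: ME-180 cervical cancer cells given 40 pM IL-6 alongside compound; SIE-controlled beta-lactamase reporter measured as 460/530 nm FRET emission ratio; % is set by controls: 0 for no effect and ±100 for the full control effect.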 Summed up: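 ME-180 SIE-bla cells; overnight plating; cpd + IL-6 40 pM, 5 h, 37 C; LiveBLAzer 2.5 h RT; 460/530 nm emission ratio. Normalized to 300 pM IL-6 and 125 nM JAK inhibitor controls.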
Assay [5] has as its target Glucocorticoid receptor (Homo sapiens) (UniProt P04150). Description: GR-GFP Redistribution (AID 450;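 active = compounds whose dose series gives a full or clear partial fitted curve of increased nuclear translocation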; note: potency is the fitted concentration of half-maximal effect). The note with it: U2OS GR-GFP nuclear translocation, laser cytometry, 2 h.
For assay [6] the target is unchanged. Description: GR-EFC Redistribution (AID 451; calls by dose curve; note: potency is the fitted concentration of half-maximal effect). The note with it: CHO-K1 GR-EFC translocation, beta-gal luminescence, 2 h. Summed up: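 CHO-K1 cells stably expressing nuclear-localized β-gal enzyme acceptor and GR fused C-terminally to the enzyme donor fragment; ligand-driven nuclear translocation restores β-gal by complementation. Compounds titrated up to 46 uM final, 2 h at 37 °C; luminescence read.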

Assay [7] deals with Mitogen-activated protein kinase 10 (Mus musculus) (UniProt Q61831). Description: JNK3 AlphaScreen Assay (AID 530).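 Note: kinase came from lysate of stimulated human HepG2 cells; signal reports phosphorylation of biotinylated GST-cJun 1-79 at Ser73 with 10 µM ATP; % is set by controls: 0 for no effect and ±100 for the full control effect.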 Summed up:
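JNK3 came from HepG2 lysates pre-activated with IL-1beta and TNF-alpha and phosphorylated biotinylated GST-cJun (1-79) at 10 uM ATP, pH 7.6, room temperature. Compounds were titrated. AlphaScreen signal used anti-phospho-cJun (Ser73) antibody.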

Assay [8] concerns the target 3',5'-cyclic-AMP phosphodiesterase 4B (Homo sapiens) (UniProt Q07343). Description: qHTS Assay for Inhibitors of PDE-IV (AID 607; active = well fitted activation curve with a large enough effect in the main read-out, with a control signal flat, not every such curve was filed as active; note: % of control where 0% means no effect). The method, boiled down: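 ACTOne HEK293 cells carry a modified cAMP-gated CNG channel and express endogenous PDE4; plated 1000 cells/well, compounds up to 22.9 uM final. Membrane-potential dye fluorescence (ex 535/em 590) was read; parental cells received 10 uM forskolin + 100 uM RO 20-1724.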

Assay [9] concerns the target Cytochrome P450 3A4 (Homo sapiens) (UniProt P08684). Description: qHTS Assay for Activators of Cytochrome P450 3A4 (AID 885; active = well fitted curve in the direction sought with a large enough effect; an effect the other way counts as inactive or inconclusive; note: nearly all actives have a fitted effect of over 65% in size). Summed up: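 20nM CYP3A4 + 25uM Luciferin-PPXE (=KM), 200mM KPO4; cpd 10 min RT; NADPH regen, 60 min RT; stop w/ detection buffer, 20 min; luminescence. Normalized to 57 uM ketoconazole.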
A short description of assay [10]: qHTS Assay for Lipid Storage Modulators (AID 1519; calls by dose curve). Conditions: Drosophila S3 cells, BODIPY lipid droplet/cell ratio, laser cytometry, cells loaded with oleic acid; for activity change, negative = inhibition: at 25.7 µM (top of the series). Summed up: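 Cells seeded at 5,000 per well were treated with compounds over a concentration series and loaded with oleic acid (400 uM, as added). Lipid droplet fluorescence (488 nm excitation, 500-530 nm channel) was read by laser-scanning cytometry and normalized to 20 uM Triacsin C.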

The target in assay [11] is Ubiquitin carboxyl-terminal hydrolase 1 (Homo sapiens) (UniProt O94782). Description: Inhibitors of USP1/UAF1: Pilot qHTS (AID 504865; active = well fitted curve in the direction sought with a large enough effect; an effect the other way counts as inactive or inconclusive;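 note: rhodamine fluorescence freed from ubiquitin-rhodamine substrate followed over time; top concentration of the series differs between compounds; % is set by controls: 0 for no effect and ±100 for the full control effect; nearly all actives have a fitted effect of over 35% in size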). The method, boiled down:
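USP1/UAF1 complex (1nM) preincubated with compound 15 min at room temperature, then Ub-Rho substrate (150nM final) added. Fluorescence read kinetically at 480/540 nm, 6 reads every 60 seconds. Buffer: 50mM HEPES pH 7.8, 0.5mM EDTA, 0.1 mg/ml BSA, 1mM TCEP, 0.01% Tween-20.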

The target of assay [12] is Luciferin 4-monooxygenase (Photinus pyralis) (UniProt P08659). Description: Biochemical firefly luciferase enzyme assay for NPC (AID 624030; active = well fitted curve in the direction sought with a large enough effect; an effect the other way counts as inactive or inconclusive;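 note: purified P. pyralis luciferase at 10 nM with luciferin and ATP substrate; 0% = DMSO and -100% = full luciferase inhibition by PTC124 control; nearly all actives have a fitted effect of over 70% in size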). Summed up: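 Counter-screen for direct inhibition of the luciferase enzyme by approved-drug library compounds, run at 10 nM enzyme in 50 mM Tris acetate (final). Luminescence was read within 5 min of enzyme-buffer addition and normalized to PTC124 versus DMSO (0%).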
Sequence of Luciferin 4-monooxygenase (Photinus pyralis) (P08659 whole entry, looked up): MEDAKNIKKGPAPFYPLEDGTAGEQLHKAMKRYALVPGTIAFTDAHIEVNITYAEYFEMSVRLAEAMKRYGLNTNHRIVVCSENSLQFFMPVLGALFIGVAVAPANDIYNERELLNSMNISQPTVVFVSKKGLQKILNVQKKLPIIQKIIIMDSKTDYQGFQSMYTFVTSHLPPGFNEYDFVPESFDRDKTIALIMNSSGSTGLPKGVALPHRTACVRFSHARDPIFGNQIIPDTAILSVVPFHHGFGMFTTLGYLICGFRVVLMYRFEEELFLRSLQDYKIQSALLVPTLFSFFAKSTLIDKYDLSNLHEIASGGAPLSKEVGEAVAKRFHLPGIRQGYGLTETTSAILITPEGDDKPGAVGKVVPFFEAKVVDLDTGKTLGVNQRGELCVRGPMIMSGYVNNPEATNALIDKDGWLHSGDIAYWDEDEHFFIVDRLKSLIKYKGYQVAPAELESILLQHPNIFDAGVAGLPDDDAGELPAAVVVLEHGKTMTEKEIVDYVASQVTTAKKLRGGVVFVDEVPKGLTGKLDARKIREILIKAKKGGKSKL

Assay [13] in a line: S16 Schwann cell PMP22 intronic element firefly luciferase assay (AID 624032; active = well fitted curve in the direction sought with a large enough effect; an effect the other way counts as inactive or inconclusive;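 note: plate controls were DMSO for no effect and PTC124 positive control mean for full effect; nearly all actives have a fitted effect of over 30% in size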). The method, boiled down: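 Rat S16 Schwann cells stably carrying a PMP22 intronic element-driven Fluc reporter were seeded overnight, then exposed to compounds for 24 h at 37 °C. Luminescence was normalized to PTC124 (positive control) and DMSO (0% activity).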
A short description of assay [14]: qHTS profiling for inhibitors of Plasmodium falciparum proliferation (AID 504749; active = well fitted curve in the direction sought with a large enough effect; an effect the other way counts as inactive or inconclusive;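 note: 0% = DMSO vehicle and full inhibition = artemisinin control; nearly all actives have a fitted effect of over 60% in size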). Conditions: P. falciparum in erythrocytes, SYBR Green DNA, 72 h; at 12.8 µM (top of the series); parasite line A. The method, boiled down:
(§1)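 P. falciparum-infected erythrocytes (0.3% parasitemia, 2.5% hematocrit final) were exposed to compounds for 72 h at 37 C in 5% CO2, then lysed with SYBR Green buffer overnight at room temperature; parasite DNA fluorescence was normalized to artemisinin and DMSO controls.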

In assay [15] the test system is C2A. The assay is described as above. Conditions: P. falciparum in erythrocytes, SYBR Green DNA, 72 h; series mostly up to 28.7 µM. The method, boiled down:
as §1

Assay [16] deals with CP185. The assay is described as above. Conditions: P. falciparum in erythrocytes, SYBR Green DNA, 72 h; series mostly up to 28.7 µM. Summed up: as §1
The test system of assay [17] is FAB9. The description is as above. The note with it: P. falciparum in erythrocytes, SYBR Green DNA, 72 h; series mostly up to 28.7 µM. Summed up: as §1
The mark [18] stands for this setting: measured here: cell count channel max response.
Setting [19] is: measured here: lipid channel max response.

Sequence of Ubiquitin carboxyl-terminal hydrolase 1 (Homo sapiens) (O94782 whole entry, looked up): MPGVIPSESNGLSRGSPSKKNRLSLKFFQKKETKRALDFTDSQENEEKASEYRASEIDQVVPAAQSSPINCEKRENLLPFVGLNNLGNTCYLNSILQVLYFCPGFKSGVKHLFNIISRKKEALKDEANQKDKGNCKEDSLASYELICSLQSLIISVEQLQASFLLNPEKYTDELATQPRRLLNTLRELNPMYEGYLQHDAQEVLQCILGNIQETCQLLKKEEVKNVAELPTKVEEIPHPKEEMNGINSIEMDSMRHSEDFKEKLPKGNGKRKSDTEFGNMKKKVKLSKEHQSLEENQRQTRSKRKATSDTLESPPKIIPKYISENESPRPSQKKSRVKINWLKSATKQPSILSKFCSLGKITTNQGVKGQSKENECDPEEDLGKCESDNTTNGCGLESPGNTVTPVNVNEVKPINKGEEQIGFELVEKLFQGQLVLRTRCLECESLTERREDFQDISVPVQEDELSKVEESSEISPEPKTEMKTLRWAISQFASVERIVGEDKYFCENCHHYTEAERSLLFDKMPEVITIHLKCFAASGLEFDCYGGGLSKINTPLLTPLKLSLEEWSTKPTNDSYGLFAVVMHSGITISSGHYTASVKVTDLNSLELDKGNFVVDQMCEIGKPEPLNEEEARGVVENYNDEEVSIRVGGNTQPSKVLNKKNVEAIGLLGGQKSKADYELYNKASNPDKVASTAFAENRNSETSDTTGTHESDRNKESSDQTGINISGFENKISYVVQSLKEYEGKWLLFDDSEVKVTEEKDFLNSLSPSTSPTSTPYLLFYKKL
Sequence of 3',5'-cyclic-AMP phosphodiesterase 4B (Homo sapiens) (Q07343 whole entry, looked up): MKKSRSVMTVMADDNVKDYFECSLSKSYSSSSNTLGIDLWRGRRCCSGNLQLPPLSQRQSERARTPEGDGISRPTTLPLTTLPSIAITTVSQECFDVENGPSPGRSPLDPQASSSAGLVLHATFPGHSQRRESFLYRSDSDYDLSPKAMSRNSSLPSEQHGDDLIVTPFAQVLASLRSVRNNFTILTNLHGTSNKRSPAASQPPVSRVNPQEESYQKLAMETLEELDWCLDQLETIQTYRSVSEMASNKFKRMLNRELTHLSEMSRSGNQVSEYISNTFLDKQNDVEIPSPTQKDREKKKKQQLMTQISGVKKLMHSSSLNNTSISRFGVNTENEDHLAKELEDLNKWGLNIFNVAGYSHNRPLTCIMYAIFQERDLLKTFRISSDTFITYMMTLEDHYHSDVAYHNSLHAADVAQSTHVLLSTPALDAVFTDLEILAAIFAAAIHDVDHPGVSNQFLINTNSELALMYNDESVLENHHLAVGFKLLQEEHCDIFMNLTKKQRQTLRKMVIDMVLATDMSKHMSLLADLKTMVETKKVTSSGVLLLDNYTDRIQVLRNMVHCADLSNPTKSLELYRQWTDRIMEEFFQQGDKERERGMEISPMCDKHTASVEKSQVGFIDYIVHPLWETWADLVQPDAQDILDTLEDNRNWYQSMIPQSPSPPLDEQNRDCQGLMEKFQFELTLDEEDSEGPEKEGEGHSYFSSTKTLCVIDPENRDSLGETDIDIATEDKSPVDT
Sequence of Cytochrome P450 1A2 (Homo sapiens) (P05177 whole entry, looked up): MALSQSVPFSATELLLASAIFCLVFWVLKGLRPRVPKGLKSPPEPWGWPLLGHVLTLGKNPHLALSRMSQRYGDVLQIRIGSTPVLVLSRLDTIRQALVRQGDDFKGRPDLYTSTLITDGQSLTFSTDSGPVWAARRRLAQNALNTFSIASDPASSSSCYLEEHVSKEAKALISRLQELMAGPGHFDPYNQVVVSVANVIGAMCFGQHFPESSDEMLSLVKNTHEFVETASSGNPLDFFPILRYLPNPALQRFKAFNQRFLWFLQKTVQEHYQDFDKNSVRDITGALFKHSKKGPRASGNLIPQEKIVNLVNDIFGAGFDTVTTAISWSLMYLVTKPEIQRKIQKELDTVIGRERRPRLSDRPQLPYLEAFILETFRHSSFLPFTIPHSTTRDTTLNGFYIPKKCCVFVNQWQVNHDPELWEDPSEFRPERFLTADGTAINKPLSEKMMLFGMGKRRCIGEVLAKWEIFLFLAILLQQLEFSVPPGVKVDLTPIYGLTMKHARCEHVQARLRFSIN
Sequence of Glucocorticoid receptor (Homo sapiens) (P04150 whole entry, looked up, the tested form may be a part): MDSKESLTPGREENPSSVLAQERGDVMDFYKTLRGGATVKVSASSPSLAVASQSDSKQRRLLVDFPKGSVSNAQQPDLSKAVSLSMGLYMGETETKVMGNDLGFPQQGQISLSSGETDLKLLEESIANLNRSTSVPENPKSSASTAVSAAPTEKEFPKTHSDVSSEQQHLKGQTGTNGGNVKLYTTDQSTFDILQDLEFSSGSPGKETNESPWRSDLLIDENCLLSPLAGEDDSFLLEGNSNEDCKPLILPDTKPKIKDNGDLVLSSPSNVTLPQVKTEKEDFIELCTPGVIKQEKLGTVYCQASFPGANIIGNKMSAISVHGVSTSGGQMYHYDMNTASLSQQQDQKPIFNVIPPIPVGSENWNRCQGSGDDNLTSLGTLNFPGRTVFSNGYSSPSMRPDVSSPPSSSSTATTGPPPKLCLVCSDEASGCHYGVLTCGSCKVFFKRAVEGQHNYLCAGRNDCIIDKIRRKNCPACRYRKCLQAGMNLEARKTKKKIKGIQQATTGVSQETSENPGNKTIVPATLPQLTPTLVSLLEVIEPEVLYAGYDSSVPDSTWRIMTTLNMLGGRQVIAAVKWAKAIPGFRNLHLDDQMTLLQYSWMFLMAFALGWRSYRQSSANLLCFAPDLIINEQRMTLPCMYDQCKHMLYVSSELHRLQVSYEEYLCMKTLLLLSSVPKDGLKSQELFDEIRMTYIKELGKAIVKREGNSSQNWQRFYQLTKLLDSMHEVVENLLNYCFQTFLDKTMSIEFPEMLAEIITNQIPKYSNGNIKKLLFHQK
Sequence of Cytochrome P450 3A4 (Homo sapiens) (P08684 whole entry, looked up): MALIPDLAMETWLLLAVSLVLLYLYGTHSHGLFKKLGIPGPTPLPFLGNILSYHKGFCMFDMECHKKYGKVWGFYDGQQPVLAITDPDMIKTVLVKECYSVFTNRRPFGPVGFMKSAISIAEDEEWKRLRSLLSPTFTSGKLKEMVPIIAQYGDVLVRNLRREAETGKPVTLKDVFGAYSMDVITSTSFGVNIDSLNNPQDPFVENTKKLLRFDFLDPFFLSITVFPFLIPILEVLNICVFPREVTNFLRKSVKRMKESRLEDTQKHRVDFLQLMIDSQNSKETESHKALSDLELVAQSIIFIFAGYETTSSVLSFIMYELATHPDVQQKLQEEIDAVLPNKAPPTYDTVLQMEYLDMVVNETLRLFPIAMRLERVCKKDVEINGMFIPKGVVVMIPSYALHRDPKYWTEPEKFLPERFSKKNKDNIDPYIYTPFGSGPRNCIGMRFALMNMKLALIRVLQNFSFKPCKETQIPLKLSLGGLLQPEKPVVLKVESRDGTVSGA

For `COc1cc2c(c(OC)c1OC)-c1ccc(O)c(=O)cc1[C@H](N)CC2`, the result in assay [1], in assay [4] and in assay [7] was inactive. Moreover, the Potency entry in [2], in assay [8], in assay [9] and in assay [11] was “inactive” throughout. Also, the activity change, negative = inhibition in assay [3] is 14.9% (inactive); in [10], 1.48% (inactive). Further, the Potency in assay [5] and in assay [6] was > 20.6 µM (inactive) in each case. The max response in assay [10] (setting [18]) is -6.02%; in assay [10] (setting [19]), -4.27%.

Take `CN1[C@@H]2CCC[C@H]1CC(=O)C2`: the compound was called inactive in assay [1], in [4] and in assay [7]. In addition, the Potency entry in assay [2], in assay [8] and in [11] was “inactive” each time. Moreover, the activity change, negative = inhibition in assay [3] was -4.22% (inactive); in [10], -2.47% (inactive). The Potency in assay [5] and in assay [6] was > 20.6 µM (inactive) each time. Further, the max response is -0.588% in [10] (setting [18]) and -3.94% in assay [10] (setting [19]).

Consider `CNC[C@H](O)c1ccc(O)c(OC)c1`, for which the result in [1], in [4] and in assay [7] was inactive. In addition, the Potency result in [2], in assay [8] and in assay [11] was “inactive” in each case. Moreover, the activity change, negative = inhibition was 3.38% (inactive) in [3] and -0.567% (inactive) in [10]. The Potency in assay [5] and in assay [6] was > 20.6 µM (inactive) in each case. Besides, the max response was 7.01% in [10] (setting [18]) and 8.44% in assay [10] (setting [19]).

For the compound `CC1=CC(=O)C2=C(C)C[C@@H](O)[C@@H]3[C@@H](OC(=O)[C@H]3C)[C@H]12`, the result in assay [1], in [4] and in [7] was inactive. The activity change, negative = inhibition in assay [3] is -5.22% (inactive); in assay [10], -1.62% (inactive). In addition, the Potency in assay [5] and in assay [6] was > 20.6 µM (inactive) throughout. In addition, the Potency result in assay [8] and in assay [11] was “inactive” each time. Moreover, the max response was -12.9% in assay [10] (setting [18]) and -12% in [10] (setting [19]).

For `CN[C@@H](C)[C@H]1CC[C@@H](N)[C@@H](O[C@@H]2[C@@H](O)[C@@H](O[C@H]3OC[C@@](C)(O)[C@@H](NC)[C@@H]3O)[C@H](N)C[C@@H]2N)O1` (tested in a mixture with another compound), the outcome in assay [1], in assay [4] and in [7] was inactive. Besides, the Potency entry in [8], in assay [11], in assay [12], in assay [13], in [15] and in assay [16] was “inactive” each time. Besides, in assay [17], the Potency result was “inactive”. In [10], the activity change, negative = inhibition was -2.96% (inactive). In addition, the max response is -4.43% in [10] (setting [18]) and -11.6% in [10] (setting [19]). Besides, the activity, negative = inhibition in assay [14] was 3.71% (inactive).
